Inconclusive results are not listed. Calls of active or inactive are those of the source. Rule for the calls: active = hit-call score of the fitted dose curve at least 0.9, where 1 is the maximum; inconclusive = response in the unintended direction; inactive = score below 0.9.
How the values were obtained:
[1] = biological target: human Acid Phosphatase 1 (ACP1), ACP1 (gene 52) (UniProt P24666); assay: NVS_ENZ_hACP1: NovaScreen (NVS) Enzymatic Assay for human Acid Phosphatase 1 (ACP1) (AID 2283136)
How it was run: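 Cell-free fluorescence read-out of phosphatase activity, substrate and product separated by mobility shift, taken 1.5 h after compound addition; protein produced in Sf9. Single 25 uM duplicate screen, followed by concentration series for actives, scored as signal loss relative to DMSO.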

[2] = biological target: human Beta-secretase (BACE), BACE1 (gene 23621) (UniProt P56817); assay: NVS_ENZ_hBACE: NovaScreen (NVS) Enzymatic Assay for human Beta-secretase (BACE) (AID 2283140);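 note: hits are inhibitors that reduce fluorescent substrate signal versus DMSO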
How it was run: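 Enzyme from SF9 cells was incubated 1 hour with compound and fluorogenic substrate, activity read by fluorescence. Single-concentration duplicates at 25 uM preceded concentration-response follow-up; fitting relative to DMSO baseline.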

[3] = biological target: Cytochrome P450 2C19 (Homo sapiens) (UniProt P33261); assay: NVS_ADME_hCYP2C19: NovaScreen (NVS) CYP450-related Enzyme Activity (ADME) Assay for human CYP2C19 (AID 2283113);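 for AC50: potency for inhibition seen as loss of fluorescent signal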
How it was run: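 Chemicals first screened in duplicate at 10 uM against recombinant human enzyme produced in insect cells; confirmed actives then run as concentration series. Fluorogenic substrate turnover read by fluorescence after 1 h, normalised to acetonitrile.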

[4] = biological target: human CYP2D6, CYP2D6 (gene 1565) (UniProt P10635); assay: NVS_ADME_hCYP2D6: NovaScreen (NVS) CYP450-related Enzyme Activity (ADME) Assay for human CYP2D6 (AID 2283107)
How it was run: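 Compounds were first tested in duplicate at 10 uM against recombinant enzyme produced in insect cells, with substrate turnover measured by fluorescence after 1 hour. Decreased signal, referenced to acetonitrile vehicle, was taken as reduced enzyme activity. Active chemicals went on to concentration-response testing.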

[5] = biological target: human CYP2C9, CYP2C9 (gene 1559) (UniProt P11712); assay: NVS_ADME_hCYP2C9: NovaScreen (NVS) CYP450-related Enzyme Activity (ADME) Assay for human CYP2C9 (AID 2283108)
How it was run: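 Fluorescence readout of CYP2C9 activity (SF9-expressed human enzyme) at 0.75 h. The primary screen used 10 uM in duplicate, with concentration-response follow-up for actives; acetonitrile was the negative control.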

[6] = biological target: human CYP2B6, CYP2B6 (gene 1555) (UniProt P20813); assay: NVS_ADME_hCYP2B6: NovaScreen (NVS) CYP450-related Enzyme Activity (ADME) Assay for human CYP2B6 (AID 2283101)
How it was run: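 Recombinant protein, specific fluorescent substrate, read at 1 h post-dosing. Primary: single 10 uM, duplicate; follow-up: concentration series. Activity = signal loss vs acetonitrile baseline, with positive and negative controls on every plate.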

[7] = biological target: human CYP1A2, CYP1A2 (gene 1544) (UniProt P05177); assay: NVS_ADME_hCYP1A2: NovaScreen (NVS) CYP450-related Enzyme Activity (ADME) Assay for human CYP1A2 (AID 2283102);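 for AC50: fluorescence from turnover of a fluorogenic substrate by recombinant insect-cell CYP1A2; potency for inhibition since loss of fluorescence marks reduced CYP1A2 activity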
How it was run: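 Compounds were tested at 10 uM in duplicate against recombinant CYP1A2 produced in insect cells. Enzyme activity was measured by fluorescence 0.5 h after dosing, with loss of signal versus acetonitrile control. Active compounds were re-tested in concentration series.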

[8] = biological target: Cytochrome P450 3A4 (Homo sapiens) (UniProt P08684); assay: NVS_ADME_hCYP3A4: NovaScreen (NVS) CYP450-related Enzyme Activity (ADME) Assay for human CYP3A4 (AID 2283110)
How it was run: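 Compounds screened in duplicate at 10 uM, with follow-up concentration-response for actives, against insect-cell-expressed recombinant enzyme. Activity read by fluorescence 0.33 h after dosing; loss of signal versus acetonitrile control indicates inhibition.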

[9] = biological target: human AKT serine/threonine Kinase 1 (AKT1), AKT1 (gene 207) (UniProt P31749); assay: NVS_ENZ_hAKT1: NovaScreen (NVS) Enzymatic Assay for human AKT serine/threonine Kinase 1 (AKT1) (AID 2283138)
How it was run: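 Screening first at 25 uM (duplicate), with threshold-passing chemicals re-tested in concentration series to a 50 uM maximum. Kinase activity read by fluorescence with mobility-shift separation of substrate and product, 1 h after dosing, DMSO baseline.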

Caspase-3 (Homo sapiens) = Caspase-3 (Homo sapiens) (UniProt P42574); assay: NVS_ENZ_hCASP3: NovaScreen (NVS) Enzymatic Assay for human Caspase 3 (CASP3) (AID 2283139)
Procedure: NVS_ENZ_hCASP3 is a biochemical, single-readout assay that uses extracted gene-proteins from E. coli in a cell-free assay. Measurements were taken 1 hour after chemical dosing in a 96-well plate.NVS_ENZ_hCASP3 is one of one assay component(s) measured or calculated from the NVS_ENZ_hCASP3 assay. It is designed to make measurements of enzyme activity, a form of enzyme reporter, as detected with fluorescence intensity signals by Fluorescence technology.Data from the assay component NVS_ENZ_hCASP3 was analyzed into 1 assay endpoint. This assay endpoint, NVS_ENZ_hCASP3, was analyzed in the positive analysis fitting direction relative to DMSO as the negative control and baseline of activity. Using a type of enzyme reporter, loss-of-signal activity can be used to understand changes in the enzymatic activity as they relate to the gene CASP3. Furthermore, this assay endpoint can be referred to as a primary readout, because this assay has produced multiple assay endpoints where this one serves a enzymatic activity function. To generalize the intended target to other relatable targets, this assay endpoint is annotated to the protease intended target family, where the subfamily is cysteine protease.
Binding assays used specific radioligands (tritiated, iodinated) with non-radioactive competitive displacement ligands in agonist or antagonist protocols (as indicated) and various reference compounds and inhibitors to titrate specific binding to receptors and transporters. Most enzyme assays (CYPs, kinases, phosphatases, proteases, HDACs) used recombinant protein and specific substrates (fluorescence mostly, some colorimetric and radioactive) and inhibitors, followed by a biochemical separation of substrate and product. All assays for the biochemical HTS were initially run in duplicate at a single concentration (10 uM for CYP450 assays and 25 uM for all others). […]

Sequence of Caspase-3 (Homo sapiens) (P42574 whole entry, looked up): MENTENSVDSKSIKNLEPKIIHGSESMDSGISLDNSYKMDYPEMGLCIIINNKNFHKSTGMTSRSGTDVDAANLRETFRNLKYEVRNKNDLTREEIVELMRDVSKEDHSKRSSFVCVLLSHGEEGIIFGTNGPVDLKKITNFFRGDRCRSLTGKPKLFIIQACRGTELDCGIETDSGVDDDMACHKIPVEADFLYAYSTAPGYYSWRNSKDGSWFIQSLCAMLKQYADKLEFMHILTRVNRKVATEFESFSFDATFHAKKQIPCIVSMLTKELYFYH
Sequence of human Acid Phosphatase 1 (ACP1), ACP1 (gene 52) (P24666 whole entry, looked up): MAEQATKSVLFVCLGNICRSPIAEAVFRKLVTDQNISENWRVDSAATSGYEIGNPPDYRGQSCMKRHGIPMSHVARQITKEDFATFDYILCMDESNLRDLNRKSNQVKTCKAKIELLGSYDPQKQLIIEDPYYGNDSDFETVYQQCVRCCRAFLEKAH
Sequence of human AKT serine/threonine Kinase 1 (AKT1), AKT1 (gene 207) (P31749 whole entry, looked up): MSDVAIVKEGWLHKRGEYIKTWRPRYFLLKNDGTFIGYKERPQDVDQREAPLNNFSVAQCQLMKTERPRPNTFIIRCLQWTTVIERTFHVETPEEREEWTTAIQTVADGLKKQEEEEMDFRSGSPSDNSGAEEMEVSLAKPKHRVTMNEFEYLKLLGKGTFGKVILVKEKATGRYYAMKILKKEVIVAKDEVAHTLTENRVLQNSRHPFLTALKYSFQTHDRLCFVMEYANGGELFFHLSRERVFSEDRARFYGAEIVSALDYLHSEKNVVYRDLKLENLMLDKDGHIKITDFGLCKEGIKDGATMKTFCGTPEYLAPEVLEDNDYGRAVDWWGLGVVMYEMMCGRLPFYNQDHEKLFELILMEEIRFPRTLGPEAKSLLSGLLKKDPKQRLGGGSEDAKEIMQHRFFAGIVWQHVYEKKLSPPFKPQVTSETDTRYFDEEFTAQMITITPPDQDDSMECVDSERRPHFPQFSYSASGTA
Sequence of human CYP1A2, CYP1A2 (gene 1544) (P05177 whole entry, looked up): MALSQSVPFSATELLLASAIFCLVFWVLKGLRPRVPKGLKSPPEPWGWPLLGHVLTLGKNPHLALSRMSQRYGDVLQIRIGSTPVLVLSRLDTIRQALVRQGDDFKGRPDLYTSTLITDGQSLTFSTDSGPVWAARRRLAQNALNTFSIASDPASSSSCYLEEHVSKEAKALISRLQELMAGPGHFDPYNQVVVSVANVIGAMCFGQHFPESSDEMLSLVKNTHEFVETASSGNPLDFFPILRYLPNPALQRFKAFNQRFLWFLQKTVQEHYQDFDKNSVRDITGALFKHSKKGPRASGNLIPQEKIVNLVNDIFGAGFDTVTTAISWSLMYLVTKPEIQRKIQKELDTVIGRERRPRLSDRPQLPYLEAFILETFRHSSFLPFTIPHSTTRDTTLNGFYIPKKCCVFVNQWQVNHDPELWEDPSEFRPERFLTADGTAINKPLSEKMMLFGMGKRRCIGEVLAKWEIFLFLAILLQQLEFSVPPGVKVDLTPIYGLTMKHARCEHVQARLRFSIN
Sequence of Cytochrome P450 3A4 (Homo sapiens) (P08684 whole entry, looked up): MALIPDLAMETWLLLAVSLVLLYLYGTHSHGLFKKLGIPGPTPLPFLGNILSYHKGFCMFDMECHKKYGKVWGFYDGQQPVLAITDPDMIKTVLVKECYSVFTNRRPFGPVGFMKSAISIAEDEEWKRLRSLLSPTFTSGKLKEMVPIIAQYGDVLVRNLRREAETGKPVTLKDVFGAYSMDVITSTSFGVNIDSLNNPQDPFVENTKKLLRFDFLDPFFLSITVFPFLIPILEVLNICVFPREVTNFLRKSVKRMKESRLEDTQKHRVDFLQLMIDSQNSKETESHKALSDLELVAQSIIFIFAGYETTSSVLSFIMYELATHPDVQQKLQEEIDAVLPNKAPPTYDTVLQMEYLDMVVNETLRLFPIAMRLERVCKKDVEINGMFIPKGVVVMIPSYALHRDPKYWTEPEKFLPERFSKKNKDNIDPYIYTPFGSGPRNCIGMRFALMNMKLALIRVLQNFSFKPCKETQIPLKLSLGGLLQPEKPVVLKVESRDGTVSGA
Sequence of human CYP2D6, CYP2D6 (gene 1565) (P10635 whole entry, looked up): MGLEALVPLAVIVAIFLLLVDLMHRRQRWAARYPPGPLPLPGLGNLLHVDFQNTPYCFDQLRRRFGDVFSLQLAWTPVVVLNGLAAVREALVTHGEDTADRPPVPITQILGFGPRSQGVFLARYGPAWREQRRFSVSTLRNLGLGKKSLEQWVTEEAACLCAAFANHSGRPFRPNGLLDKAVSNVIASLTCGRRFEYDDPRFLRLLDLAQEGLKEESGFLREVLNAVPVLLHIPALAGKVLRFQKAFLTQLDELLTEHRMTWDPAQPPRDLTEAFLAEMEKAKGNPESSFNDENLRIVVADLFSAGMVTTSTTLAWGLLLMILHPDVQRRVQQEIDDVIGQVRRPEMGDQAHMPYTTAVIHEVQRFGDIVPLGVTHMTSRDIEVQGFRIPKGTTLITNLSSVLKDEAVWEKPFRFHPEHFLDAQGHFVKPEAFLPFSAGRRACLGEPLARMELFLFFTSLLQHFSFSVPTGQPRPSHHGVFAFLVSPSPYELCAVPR
Sequence of human Beta-secretase (BACE), BACE1 (gene 23621) (P56817 whole entry, looked up): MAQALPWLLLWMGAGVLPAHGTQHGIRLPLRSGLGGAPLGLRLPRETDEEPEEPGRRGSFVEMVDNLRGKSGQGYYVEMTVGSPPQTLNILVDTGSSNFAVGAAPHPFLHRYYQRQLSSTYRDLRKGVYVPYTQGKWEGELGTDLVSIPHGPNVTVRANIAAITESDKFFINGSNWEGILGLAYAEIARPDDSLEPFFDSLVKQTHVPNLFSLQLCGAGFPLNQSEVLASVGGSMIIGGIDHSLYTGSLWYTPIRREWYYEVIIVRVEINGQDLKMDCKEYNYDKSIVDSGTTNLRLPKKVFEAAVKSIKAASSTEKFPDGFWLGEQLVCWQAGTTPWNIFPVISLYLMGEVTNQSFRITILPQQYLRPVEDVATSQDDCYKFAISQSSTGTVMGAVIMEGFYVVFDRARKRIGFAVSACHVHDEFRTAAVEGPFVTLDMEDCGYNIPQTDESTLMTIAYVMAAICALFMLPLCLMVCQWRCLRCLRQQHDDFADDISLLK
Sequence of human CYP2C9, CYP2C9 (gene 1559) (P11712 whole entry, looked up): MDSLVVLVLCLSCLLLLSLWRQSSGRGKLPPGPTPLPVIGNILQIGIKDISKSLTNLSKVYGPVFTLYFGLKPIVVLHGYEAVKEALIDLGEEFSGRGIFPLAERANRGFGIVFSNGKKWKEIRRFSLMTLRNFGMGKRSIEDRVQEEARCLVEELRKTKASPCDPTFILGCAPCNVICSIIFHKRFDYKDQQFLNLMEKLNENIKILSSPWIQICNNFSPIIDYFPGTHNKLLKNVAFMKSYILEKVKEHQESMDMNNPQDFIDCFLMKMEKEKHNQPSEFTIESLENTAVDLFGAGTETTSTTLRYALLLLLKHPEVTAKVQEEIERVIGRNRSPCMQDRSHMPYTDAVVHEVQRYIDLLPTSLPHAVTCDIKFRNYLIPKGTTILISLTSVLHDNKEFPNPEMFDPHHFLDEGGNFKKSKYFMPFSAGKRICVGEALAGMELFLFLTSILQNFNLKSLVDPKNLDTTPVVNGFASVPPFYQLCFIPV
Sequence of human CYP2B6, CYP2B6 (gene 1555) (P20813 whole entry, looked up): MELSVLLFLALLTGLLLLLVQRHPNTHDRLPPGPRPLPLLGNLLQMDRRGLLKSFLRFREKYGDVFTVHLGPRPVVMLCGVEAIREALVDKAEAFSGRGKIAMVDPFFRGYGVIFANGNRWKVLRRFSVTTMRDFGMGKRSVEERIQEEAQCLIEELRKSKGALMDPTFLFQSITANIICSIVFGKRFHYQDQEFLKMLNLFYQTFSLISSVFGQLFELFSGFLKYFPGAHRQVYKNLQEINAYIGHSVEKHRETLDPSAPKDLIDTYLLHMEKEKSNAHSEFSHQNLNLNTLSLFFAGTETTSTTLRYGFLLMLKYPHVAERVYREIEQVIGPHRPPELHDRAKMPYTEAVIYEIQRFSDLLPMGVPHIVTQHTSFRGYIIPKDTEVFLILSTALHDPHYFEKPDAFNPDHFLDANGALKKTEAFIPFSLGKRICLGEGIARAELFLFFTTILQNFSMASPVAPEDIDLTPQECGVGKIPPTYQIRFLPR

Q: With `CCOC(=O)C(C)(C)Oc1ccc(Cl)cc1` as the compound, how does the outcome [1] read?
A: inactive

Q: And the outcome [2]?
A: inactive

Q: Which outcome [3] does the source give for `Cc1c(C(=O)O)c(O)cc2c1C(=O)c1c(O)c([C@@H]3O[C@H](CO)[C@@H](O)[C@H](O)[C@H]3O)c(O)c(O)c1C2=O` here?
A: inactive

Q: For `CCCCCCC(=O)OCC`, which outcome [4] is on record?
A: inactive

Q: What about the AC50 [5] of the same compound?
A: 14.8 µM (active)

Q: For `CCOc1ccc2c(c1)C(C)=CC(C)(C)N2`, which AC50 [6] is on record?
A: 11.6 µM (active)

Q: And the outcome [7]?
A: inactive

Q: What about the AC50 [4] of the same compound?
A: 3.51 µM (active)

Q: And the AC50 [5]?
A: 10 µM (active)

Q: `COc1ccc2c(c1)c(CC(=O)O)c(C)n2C(=O)c1ccc(Cl)cc1` was tested. Which outcome [6] did it give?
A: inactive

Q: What about the AC50 [8] of the same compound?
A: 10 µM (active)

Q: With `CN1CCN(Cc2cc(-c3ccc4[nH]c(=O)oc4c3)co2)[C@@H](c2ccc(F)cc2)C1` as the compound, how does the outcome [3] read?
A: inactive

Q: `CNC(=O)[C@H]1O[C@@H](n2cnc3c(NCc4cc(Cl)ccc4OCc4cc(C)no4)ncnc32)[C@H](O)[C@@H]1N` was tested. Which outcome [9] did it give?
A: inactive

Q: `CC1(C)CC(N=C=O)CC(C)(CN=C=O)C1` (stereo unspecified) was tested. Which outcome [7] did it give?
A: inactive

Q: For `CCCCCCOCCO`, which outcome [9] is on record?
A: inactive

Q: With `O=C(O)Cc1ccccc1Nc1c(Cl)cccc1Cl` as the compound, how does the outcome [7] read?
A: inactive

Q: And the outcome [4]?
A: inactive

Q: And the outcome [1]?
A: inactive

Q: `CCc1c(C(=O)NN2CCCCC2)nn(-c2ccc(Cl)cc2Cl)c1-c1ccc(Br)cc1` was tested. Which outcome [8] did it give?
A: inactive

Q: What about the outcome [3] of the same compound?
A: inactive

Q: For `CCOC(=O)CCC(=O)OCC`, which outcome [6] is on record?
A: inactive

Q: What about the outcome [7] of the same compound?
A: inactive

Q: And the outcome [4]?
A: inactive

Q: What about the outcome [5] of the same compound?
A: inactive

Q: And the AC50 [3]?
A: 15.4 µM (active)

Q: With `CCCCCC(=O)O` as the compound, how does the outcome [9] read?
A: inactive

Q: `C=CCOC(=O)c1ccccc1C(=O)OCC=C` was tested. Which AC50 [6] did it give?
A: 7.79 µM (active)

Q: What about the AC50 [7] of the same compound?
A: 3.03 µM (active)

Q: What about the AC50 [8] of the same compound?
A: 6.19 µM (active)

Q: And the AC50 [3]?
A: 2.99 µM (active)

Q: Which results are given for `COc1ccc(S(=O)(=O)N2C(=O)[C@@](c3ccccc3OC)(N3C[C@H](O)C[C@H]3C(=O)N(C)C)c3cc(Cl)ccc32)c(OC)c1`?
A: AC50 [8]: 4.57 µM (active); AC50 [3]: 6.95 µM (active)

Q: Which AC50 [2] does the source give for `CCCCOC(=O)CCCCCCCCC(=O)OCCCC` here?
A: 2.12 µM (active)

Q: `CCCCc1ccc2c(n1)[C@@H](c1ccc(OC)cc1C[C@H](C)C(=O)O)[C@H](C(=O)O)[C@H]2c1ccc2c(c1)OCO2` was tested. Which AC50 [2] did it give?
A: 9.68 µM (active)

Q: Which outcome [1] does the source give for `FC(F)(F)C(F)(F)C(F)(F)C(F)(F)C(F)(F)C(F)(F)CCI` here?
A: inactive

Q: Which outcome [6] does the source give for `Nc1ccc2c(c1)C(=O)c1ccccc1C2=O` here?
A: inactive

Q: And the AC50 [7]?
A: 4.65 µM (active)

Q: And the outcome [9]?
A: inactive

Q: And the AC50 [2]?
A: 2.16 µM (active)

Q: With `Cc1cccc([N+](=O)[O-])c1C` as the compound, how does the AC50 [3] read?
A: 18.6 µM (active)

Q: Which results are given for `Cc1ccc2ncccc2c1`?
A: outcome [1]: inactive; outcome [2]: inactive

Q: For `CCCCC(CC)COC(=O)CC(C(=O)OCC(CC)CCCC)S(=O)(=O)O` (stereo unspecified), which AC50 [5] is on record?
A: 3.5 µM (active)

Q: What about the AC50 [3] of the same compound?
A: 4.49 µM (active)

Q: And the AC50 [2]?
A: 1.35 µM (active)

Q: How did the outcome [8] turn out when `NCCO` was run?
A: inactive

Q: And the outcome [1]?
A: inactive

Q: What about the outcome [9] of the same compound?
A: inactive

Q: How did the outcome [9] turn out when `CCCCCCCCCCCC(=O)OC` was run?
A: inactive

Q: `Oc1ccc2c(c1)OC[C@@H](N1CCC(O)(c3ccc(F)cc3)CC1)[C@H]2O` was tested. Which AC50 [6] did it give?
A: 6.22 µM (active)

Q: What about the outcome [7] of the same compound?
A: inactive

Q: And the outcome [4]?
A: inactive

Q: What about the AC50 [3] of the same compound?
A: 7.71 µM (active)

Q: How did the AC50 [3] turn out when `CNCc1cc(F)ccc1Oc1ccc(Cl)c(Cl)c1` was run?
A: 1.11 µM (active)

Q: Which AC50 [2] does the source give for `Cc1oc(-c2ccccc2)nc1CCOc1cccc2c1ccn2CCC(=O)O` here?
A: 9.92 µM (active)

Q: With `CC=Cc1ccc(O)c(OC)c1` as the compound, how does the outcome [6] read?
A: inactive

Q: And the outcome [5]?
A: inactive

Q: How did the outcome [9] turn out when `CCCCCCCCCCCCCCCC` was run?
A: inactive

Q: For `CC(=O)C(C)=CC1C(C)=CCCC1(C)C` (stereo unspecified), which outcome [9] is on record?
A: inactive

Q: `CC1=C(/C=C/C(C)=C/C=C/C(C)=C/CO)C(C)(C)CCC1` was tested. Which AC50 [5] did it give?
A: 18.2 µM (active)

Q: What about the outcome [3] of the same compound?
A: inactive

Q: And the outcome [9]?
A: inactive

Q: For `CC(C)(C)c1cc(O)c(C(C)(C)C)cc1O`, which outcome [9] is on record?
A: inactive

Q: For `COc1cc(S(=O)(=O)O)c(C)cc1N=Nc1c(O)ccc2cc(S(=O)(=O)O)ccc12`, which AC50 (Caspase-3 (Homo sapiens)) is on record?
A: 15.3 µM (active)

Q: `CCCc1cc(=O)[nH]c(=S)[nH]1` was tested. Which outcome [1] did it give?
A: inactive

Q: What about the outcome (Caspase-3 (Homo sapiens)) of the same compound?
A: inactive

Q: Which AC50 [5] does the source give for `Nc1nc(N)c2nc(CNc3ccc(C(=O)N[C@@H](CCC(=O)O)C(=O)O)cc3)cnc2n1` here?
A: 12.3 µM (active)

Q: With `Nc1ccccc1N` as the compound, how does the outcome [2] read?
A: inactive

Q: Which outcome [9] does the source give for `O=C(OCCCCCOC(=O)c1ccccc1)c1ccccc1` here?
A: inactive

Q: With `Cc1nc(-c2ccc3c(c2)CCN(CCC2CCC(NC(=O)/C=C/c4ccc(F)cc4)CC2)CC3)no1` (stereo unspecified) as the compound, how does the outcome (Caspase-3 (Homo sapiens)) read?
A: inactive

Q: How did the outcome [7] turn out when `O=C(N[C@@H](Cc1ccccc1)[C@@H](O)C(=O)N1C[C@@H](O)[C@@H](O)C1)c1cc2cc(Cl)ccc2[nH]1` was run?
A: inactive

From PubChem BioAssay (EPA / NIEHS)
